Where “and” joins values, the source holds several entries; their conditions need not be identical. Equal entries are not always repeated. The whole screen tested about 350,000 compounds, of which about 31,000 (8.9%) were called active. Entries that show only a call come without a potency. Not shown: some 15% with an inconclusive outcome. The call rests on the fitted dose curve; in most records, active means well fitted inhibition curve with a large enough effect; inconclusive means small, poorly fitted or top-dose-only effect; inactive means no such curve, though single readings can be large or run the other way. The full list was thinned out, with actives kept by preference. More than one record can exist for a structure, and the calls need not agree.

Consider 95 compounds from PubChem BioAssay AID504332 (National Center for Advancing Translational Sciences (NCATS), 2011).
Potency means the concentration at half of the fitted maximal effect.

Histone-lysine N-methyltransferase EHMT2 (Homo sapiens), sequence (Q96KQ7 913-1193 limits assumed): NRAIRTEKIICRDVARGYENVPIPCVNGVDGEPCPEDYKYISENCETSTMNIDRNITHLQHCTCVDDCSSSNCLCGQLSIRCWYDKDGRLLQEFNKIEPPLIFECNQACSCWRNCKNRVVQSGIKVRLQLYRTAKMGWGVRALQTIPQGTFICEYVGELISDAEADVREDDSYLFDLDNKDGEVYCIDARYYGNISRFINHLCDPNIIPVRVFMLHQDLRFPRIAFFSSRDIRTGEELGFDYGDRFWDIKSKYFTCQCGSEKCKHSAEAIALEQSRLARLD

The target in this assay is Histone-lysine N-methyltransferase EHMT2 (Homo sapiens) (UniProt Q96KQ7). The assay is described as follows: qHTS Assay for Inhibitors of Histone Lysine Methyltransferase G9a. Further: nearly all actives have a fitted effect of over 75% in size. As to conditions: G9a H3K9 monomethylation, AlphaScreen, 2 h; series mostly up to 59 µM. An outline of the steps:
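Chemiluminescent proximity detection of H3K9 monomethylation, read after 10 min bead incubation in the dark. Reaction: 20 nM G9a, 500 nM biotin-H3K9 peptide, 20 uM SAM cofactor, 2 h, room temperature, following 15 min enzyme-compound preincubation.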
(Quantitative high-throughput screening tests each substance at several concentrations.)
Turning to `COC(=O)c1c(NC(=O)c2cccs2)sc2c1CCCC2`, the Potency result is “inactive”.
With `CC1CCC(NC(=O)C2c3ccccc3C(=O)N2Cc2ccc3c(c2)OCO3)CC1` (stereo not given), the activity, negative = inhibition was 7.92% [at 102 µM] (inactive).
With `O=C(CN1CCN(C/C=C/c2ccccc2)CC1)Nc1ccc(F)cc1F`, the Potency entry was “inactive”.
The same measure, in the same setting: in the case of `Cc1cc(F)ccc1NS(=O)(=O)c1ccc(-n2cccn2)cc1` it was “inactive”.
Still for that read-out and setting: next, `CCC(=O)N1CCN(c2ccccc2NC(=O)COc2cccc(C)c2C)CC1`: “inactive”; `C=CCNC(=S)NNC(=O)c1cc(Cl)ccc1OC`: “inactive”.
As to `Cc1ccc(CNC(=O)C(=O)c2cn(CC(=O)N3CCCC3)c3ccccc23)cc1`, the Potency entry is “inactive”.
As to `CCCNC(=O)CCn1cc(-c2ccc(OC)cc2)nc1CCN`, the activity, negative = inhibition is -5.65% [at 2.33 µM] (inactive).
`O=C(CCN1C(=O)C2C3CCC(C3)C2C1=O)Nc1ccc(Cl)cc1Cl` (stereo not given): the Potency entry was “inactive”.
Same read-out and setting: next, `CCOc1ccccc1CNS(=O)(=O)c1cc(-c2cc(C)no2)ccc1C`: “inactive”.
The same measure, in the same setting: in the case of `CCCCOC(=O)Cn1c(=O)n(CC(=O)OCCCC)c2cc(C)ccc21` it was “inactive”; in that of `Cc1ccc(NC(=O)Cn2c(=O)n(-c3ccccc3)c(=O)c3c4c(sc32)CCCC4)cc1`, “inactive”.
In the case of `O=C(NCCc1ccccc1)c1ccc2c(c1)N(Cc1ccccc1)C(=O)c1ccccc1S2(=O)=O`, the Potency result is “inactive”.
Still for that read-out and setting: in the case of `CCN(CC(=O)Nc1ccc(Cl)c(S(=O)(=O)N(C)C)c1)Cc1nc2ccccc2c(=O)[nH]1` it was 39.8 µM (active); in that of `Cc1cccc(N2CCN(C(=O)Cn3ncc4c5ccccc5n(C)c4c3=O)CC2C)c1` (stereo not given), “inactive”.
Same read-out and setting: next, `CCOc1ccc(Nc2nc3c(S(=O)(=O)c4cccc(Cl)c4)nnn3c3ccsc23)cc1`: “inactive”; `O=C(NCc1ccco1)C1(c2ccc(Cl)cc2)CCCC1`: “inactive”; `Cc1ccc(NNC(=O)C2CCC2)cc1C`: 11.2 µM (active).
The same measure, in the same setting: in the case of `COc1ccnc2c1c(=O)n(Cc1cccc(F)c1)c(=O)n2C` it was “inactive”.
On to `COc1cc(/C=N/O)cc(Br)c1OS(=O)(=O)c1ccc(C)cc1`, for which the Potency entry is “inactive”.
On the same count and under the same terms, next, `FC(F)(F)Oc1ccc(NC(=S)NCc2ccccc2)cc1`: “inactive”.
Same read-out and setting: in the case of `O=C1/C(=C\Nc2ccccc2)CCN1c1ncccn1` it was 50.1 µM (active).
The same measure, in the same setting: in the case of `COc1ccccc1C1C(C(=O)N2CCCCC2)=C(C)Nc2nc3ccccc3n21` (stereo not given) it was “inactive”; in that of `Cc1ccc(C)c(N2CCN(C(=O)C3CCC(CNS(=O)(=O)c4cccs4)CC3)CC2)c1` (stereo not given), “inactive”.
For `CCN(CC)c1ccc2oc(=O)c(C)nc2c1`, the Potency was 11.2 µM (active).
On the same count and under the same terms, next, `CCCCSc1nnc(-c2ccc(NC(=O)CC)cc2)n1C`: 50.1 µM (active); `Cn1nc(-c2ccccc2)c2cc([N+](=O)[O-])ccc21`: “inactive”.
On to `CC(OC(=O)CNS(=O)(=O)/C=C/c1ccccc1)C(=O)Nc1ccc(S(=O)(=O)N2CCCC2)cc1` (stereo not given), for which the Potency was 10 µM (active).
Turning to `O=C(C[n+]1ccccc1)N/N=C/c1ccc(O)cc1`, the activity, negative = inhibition was -14.7% [at 102 µM] (inactive).
With `CCN1C(=O)[C@H]2[C@@H](c3ccc(C)cc3)N3C(=O)N(c4cccc(Br)c4)C(=O)[C@@]3(CC)[C@H]2C1=O`, the activity, negative = inhibition is -0.448% [at 2.33 µM] (inactive).
For the compound `CN(c1ccccc1)S(=O)(=O)c1cccc(C(=O)NNC(=O)c2ccncc2)c1`, the activity, negative = inhibition was 1.98% [at 102 µM] (inactive).
`CCc1ccc(C(=O)NNC(=O)C2CCN(c3ncnc4sc(C)c(C)c34)CC2)cc1`: the activity, negative = inhibition was -1.98% [at 102 µM] (inactive).
With `Cc1cccc(C(=O)NC(=S)N(C)C2CCCCC2)c1`, the Potency result is “inactive”.
Still for that read-out and setting: next, `CCc1nn(CCCC(=O)NCc2ccc(C)cc2)c(=O)c2cc3occc3n12`: “inactive”; `Cc1nc2sc3c(c2c(=O)n1NC(=O)CCl)CCCC3`: “inactive”; `COC(=O)c1cc(NC(=O)CCc2c(C)nc3c4c(C)cc(C)nc4nn3c2C)cc(C(=O)OC)c1`: “inactive”.
On the same count and under the same terms, in the case of `O=C(NC1CCCCC1)C1c2ccccc2C(=O)N1Cc1ccco1` (stereo not given) it was “inactive”.
On the same count and under the same terms, in the case of `CC(CC(=O)N1CCN(c2ccccc2)CC1)c1ccccc1` (stereo not given) it was “inactive”; in that of `COc1cc2ccccc2cc1C(=O)Nc1ccccc1C`, “inactive”; in that of `CCC(C(=O)OC)n1cnc2scc(-c3ccc(C)cc3)c2c1=O` (stereo not given), “inactive”.
As to `Cc1ccc(NC(=O)CCN2C(=O)c3ccccc3C2=O)cc1C`, the Potency result is “inactive”.
Still for that read-out and setting: next, `COc1ccc(S(=O)(=O)Nc2ccc(O)c(Sc3nc4ccccc4s3)c2)cc1`: 4.47 µM (active).
`Nc1nc(SCC(=O)Nc2ccc(Cl)c([N+](=O)[O-])c2)n[nH]1`: the activity, negative = inhibition was -3.46% [at 12.7 µM] (inactive).
For `O=C(CSC(=S)N1CCOCC1)c1cc(Br)cc(Br)c1O`, the Potency was 79.4 µM (active).
`O=C(CC1Oc2ccccc2NC1=O)NCc1ccc(F)cc1` (stereo not given): the Potency entry is “inactive”.
As to `COc1ccccc1CCC(=O)OCC(=O)N1CCN(S(=O)(=O)c2ccc(C)cc2C)CC1`, the Potency result is “inactive”.
Same read-out and setting: in the case of `CCn1c(SCC(=O)N/N=C/C=C/c2ccccc2[N+](=O)[O-])nnc1-c1ccccc1` it was 39.8 µM (active); in that of `Cc1nc(SCC(=O)N2CCN(c3ccccc3)CC2)[nH]c(=O)c1C`, “inactive”.
The same measure, in the same setting: in the case of `COc1cccc(COC(=O)C2CCN(S(=O)(=O)c3ccc(Cl)cc3)CC2)c1OC` it was “inactive”.
As for `CC(Sc1nnc(-c2ccccc2F)n1C1CC1)C(N)=O` (stereo not given), the Potency result is “inactive”.
Regarding `O=C(Nc1cc(C(F)(F)F)ccc1Cl)c1cc2nc(-c3ccc4c(c3)OCO4)cc(C(F)(F)F)n2n1`, the Potency result is “inactive”.
The same measure, in the same setting: next, `CCN(c1ccccc1)S(=O)(=O)c1cccc(C(=O)O)c1`: 79.4 µM (active); `O=C(Nc1ccc(F)cc1F)N1CCCN(CCOc2ccccc2)CC1`: “inactive”.
Consider `COc1cccc(N2CC(C(=O)Nc3c(C)cccc3C)CC2=O)c1` (stereo not given), for which the Potency entry was “inactive”.
Still for that read-out and setting: next, `COc1ccc(CC(=O)N2CC(=O)Nc3ccc(Br)cc3C2c2ccc(F)cc2)cc1OC` (stereo not given): “inactive”.
For the compound `O=C(c1ccc2c(c1)N(Cc1ccccc1F)C(=O)c1ccccc1S2(=O)=O)N1CCOCC1`, the Potency entry was “inactive”.
On the same count and under the same terms, next, `CN(C)NC(=O)C(NC(=O)c1ccc(N)cc1)C12CC3CC(CC(C3)C1)C2` (stereo not given): 44.7 µM (active); `Cc1ccc(CNC(=O)c2c(-c3ccccc3)noc2C)cc1`: “inactive”.
Still for that read-out and setting: in the case of `COc1ccc(Br)cc1/C=N/NC(=O)c1cccc(S(=O)(=O)N2CCOCC2)c1` it was “inactive”; in that of `COc1ccc(-c2nc(CN3CCC(C(=O)NCCN(CC(C)C)CC(C)C)CC3)c(C)o2)cc1OC`, “inactive”.
On the same count and under the same terms, next, `CCOc1ccccc1NC(=S)N1CCN(c2cccc(C)c2C)CC1`: “inactive”.
In the case of `O=C(c1ccc(OC2CCN(C/C=C/c3ccc(F)cc3)CC2)cc1)N1CCCCC1`, the Potency result was “inactive”.
Still for that read-out and setting: next, `CN1CCN(S(=O)(=O)c2ccc(Nc3ccc(F)cc3)nc2)CC1`: “inactive”; `O=C1CC2(CCN(C(=O)COc3ccc(F)cc3)CC2)Oc2ccccc21`: “inactive”.
As to `Cc1ccc(S(=O)(=O)NCCC(=O)OCC(=O)N(C)c2ccccc2)cc1`, the activity, negative = inhibition is -8.16% [at 102 µM] (inactive).
In the case of `COc1ccc(Nc2oc(-c3ccccc3Cl)nc2C#N)cc1`, the Potency result was “inactive”.
For `O=C(c1cc2cc(F)ccc2[nH]1)N1CCN(c2ccc(F)cc2)CC1`, the Potency entry was “inactive”.
On the same count and under the same terms, next, `O=C(CN1C(=O)COc2ccc(S(=O)(=O)N3CCOCC3)cc21)N1CCN(c2cccc(Cl)c2)CC1`: “inactive”.
The same measure, in the same setting: next, `c1ccc(-n2nnnc2-c2cccnc2)cc1`: “inactive”; `COc1ccccc1CNC(=O)C(=O)NCC(c1ccco1)S(=O)(=O)c1ccc(F)cc1` (stereo not given): “inactive”; `Cc1ccc(CCCOC(=O)C[N+]2(C)CCCC2)cc1`: 15.8 µM (active).
Turning to `CC(C)CN(C(=O)CSc1ncnc2sccc12)C1CCS(=O)(=O)C1` (stereo not given), the activity, negative = inhibition was 0.939% [at 12.7 µM] (inactive).
`Cc1nn(-c2ccccc2)c(C)c1C(=O)OCC(=O)NC(=O)NC1CCCCC1`: the Potency entry was “inactive”.
Same read-out and setting: next, `CCCSc1nc2c(c(=O)n(C)c(=O)n2C)n1Cc1ccc(C)cc1`: “inactive”; `Cc1ccc(C(=O)C[n+]2cc(-c3ccccc3)n3c2CCCCC3)cc1`: “inactive and 50.1 µM (active)”; `CCOC(=O)c1sc2nc(CSCC(=O)OCc3ccc(C(=O)OC)o3)[nH]c(=O)c2c1C`: “inactive”.
Still for that read-out and setting: next, `CCc1nc(C)cn1S(=O)(=O)c1cc([N+](=O)[O-])ccc1Cl`: “inactive”; `O=C(NCC(c1cccnc1)N1CCc2ccccc21)c1cccc(C(F)(F)F)c1` (stereo not given): “inactive”.
In the case of `Cc1ccnc(NS(=O)(=O)c2ccc(NC(=O)c3ccc(S(=O)(=O)N(C)C)cc3)cc2)n1`, the Potency result was “inactive”.
Same read-out and setting: in the case of `O=C(CSc1nnc(-c2ccc(NS(=O)(=O)c3ccccc3)cc2)o1)NCC1CCCO1` (stereo not given) it was “inactive”.
Consider `O=C(COC(=O)CCc1ccc(S(=O)(=O)N2CCOCC2)cc1)Nc1cccc(Cl)c1`, for which the activity, negative = inhibition is 3.71% [at 102 µM] (inactive).
In the case of `CCOc1ccc(N2CC(C(=O)NCCN3C(=O)S/C(=C\c4cccnc4)C3=O)CC2=O)cc1` (stereo not given), the Potency was 39.8 µM (active).
`CCOc1ccccc1NC(=O)C1CCC(CNc2c(N3CCOCC3)c(=O)c2=O)CC1` (stereo not given): the Potency entry is “inactive”.
The same measure, in the same setting: in the case of `C=CCn1c(SCc2ccccc2)nc2c1c(=O)[nH]c(=O)n2C` it was 31.6 µM (active); in that of `O=C(Cn1c(=O)n(Cc2ccccc2)c(=O)c2sc3ccccc3c21)Nc1ccccc1F`, “inactive”; in that of `CCCN(CC1CC1)C(=S)NC(=O)c1ccccc1Br`, “inactive”.
Consider `CC(=O)c1ccc(NC(c2ccc(F)cc2)c2nnc(-c3ccccc3)o2)cc1` (stereo not given), for which the Potency entry was “inactive”.
Same read-out and setting: in the case of `Cc1cccc(COc2ccccc2/C=N/Nc2ccc([N+](=O)[O-])cc2)c1` it was 2.51 µM (active); in that of `Cc1cc(-c2ccccc2)n2nc(-c3ccccc3)cc2n1`, “inactive”.
Still for that read-out and setting: in the case of `O=C(Nc1cccc2cccnc12)c1cccc(N2C(=O)CCC2=O)c1` it was “inactive”.
With `Cc1occc1-c1nnc(SCC(=O)NC2CCCCC2)o1`, the activity, negative = inhibition was 9.17% [at 12.7 µM] (inactive).
As to `O=C(O)CSCc1nc2ccccc2s1`, the Potency result is “inactive”.
The same measure, in the same setting: in the case of `Cc1ccc(S(=O)(=O)NCCC(=O)NC2CCN(Cc3ccccc3)CC2)cc1` it was “inactive”; in that of `Cc1cc(N=Nc2ccc3ccccc3c2)ccc1O`, 35.5 µM (active); in that of `O=C(Cc1ccccc1)NC(=S)Nc1ccc(N2CCCCC2)cc1`, 7.94 µM (active).
